Results: ChEMBL document CHEMBL1961873, “Compounds: GSK PKIS; Assays: Nanosyn kinase panel” (2012)

How the values were obtained:
[1] = biological target: Mast/stem cell growth factor receptor Kit (Homo sapiens) (UniProt P10721); details: at 1 µM
[2] = test system: Mast/stem cell growth factor receptor Kit (Homo sapiens), P10721 [D816V]; details: at 0.1 µM
[3] = test system: Mast/stem cell growth factor receptor Kit (Homo sapiens), P10721 [D816V]; details: at 1 µM
[4] = test system: Mast/stem cell growth factor receptor Kit (Homo sapiens), P10721 [T670I]; details: at 0.1 µM
Chain of Mast/stem cell growth factor receptor Kit (Homo sapiens), P10721 [T670I] (P10721 whole entry T670I): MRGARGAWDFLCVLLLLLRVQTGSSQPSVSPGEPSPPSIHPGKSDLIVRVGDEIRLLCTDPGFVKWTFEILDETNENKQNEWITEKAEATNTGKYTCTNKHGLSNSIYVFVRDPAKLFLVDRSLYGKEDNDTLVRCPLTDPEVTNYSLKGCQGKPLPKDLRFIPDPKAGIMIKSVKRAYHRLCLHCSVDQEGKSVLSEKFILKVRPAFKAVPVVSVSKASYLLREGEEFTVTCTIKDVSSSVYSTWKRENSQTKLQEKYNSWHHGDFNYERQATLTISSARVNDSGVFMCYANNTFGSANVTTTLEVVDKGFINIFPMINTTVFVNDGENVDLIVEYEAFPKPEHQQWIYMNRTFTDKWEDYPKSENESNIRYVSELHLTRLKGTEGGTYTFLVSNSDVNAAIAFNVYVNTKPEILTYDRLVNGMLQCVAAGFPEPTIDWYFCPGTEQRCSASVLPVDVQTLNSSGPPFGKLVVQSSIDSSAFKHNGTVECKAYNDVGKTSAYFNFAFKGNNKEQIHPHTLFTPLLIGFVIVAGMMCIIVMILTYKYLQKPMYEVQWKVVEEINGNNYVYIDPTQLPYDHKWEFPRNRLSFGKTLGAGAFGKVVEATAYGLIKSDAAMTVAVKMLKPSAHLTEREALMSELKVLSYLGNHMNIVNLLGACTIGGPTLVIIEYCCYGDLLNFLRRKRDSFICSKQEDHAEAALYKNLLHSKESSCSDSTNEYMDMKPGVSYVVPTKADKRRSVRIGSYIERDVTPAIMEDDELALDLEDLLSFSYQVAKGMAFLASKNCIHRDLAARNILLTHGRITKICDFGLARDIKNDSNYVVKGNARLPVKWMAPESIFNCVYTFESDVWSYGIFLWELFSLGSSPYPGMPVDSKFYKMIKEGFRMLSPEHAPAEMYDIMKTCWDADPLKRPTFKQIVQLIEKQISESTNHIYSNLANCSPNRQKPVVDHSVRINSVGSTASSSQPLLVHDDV

[5] = test system: Mast/stem cell growth factor receptor Kit (Homo sapiens), P10721 [T670I]; details: at 1 µM
[6] = test system: Mast/stem cell growth factor receptor Kit (Homo sapiens), P10721 [V560G]; details: at 0.1 µM
Chain of Mast/stem cell growth factor receptor Kit (Homo sapiens), P10721 [V560G] (P10721 whole entry V560G): as the sequence (P10721 whole entry T670I) above, with V560G, I670T counted along it

[7] = test system: Mast/stem cell growth factor receptor Kit (Homo sapiens), P10721 [V560G]; details: at 1 µM
[8] = biological target: Tyrosine-protein kinase Lck (Homo sapiens) (UniProt P06239); details: at 0.1 µM
Chain of Tyrosine-protein kinase Lck (Homo sapiens) (P06239 2-509 limits assumed): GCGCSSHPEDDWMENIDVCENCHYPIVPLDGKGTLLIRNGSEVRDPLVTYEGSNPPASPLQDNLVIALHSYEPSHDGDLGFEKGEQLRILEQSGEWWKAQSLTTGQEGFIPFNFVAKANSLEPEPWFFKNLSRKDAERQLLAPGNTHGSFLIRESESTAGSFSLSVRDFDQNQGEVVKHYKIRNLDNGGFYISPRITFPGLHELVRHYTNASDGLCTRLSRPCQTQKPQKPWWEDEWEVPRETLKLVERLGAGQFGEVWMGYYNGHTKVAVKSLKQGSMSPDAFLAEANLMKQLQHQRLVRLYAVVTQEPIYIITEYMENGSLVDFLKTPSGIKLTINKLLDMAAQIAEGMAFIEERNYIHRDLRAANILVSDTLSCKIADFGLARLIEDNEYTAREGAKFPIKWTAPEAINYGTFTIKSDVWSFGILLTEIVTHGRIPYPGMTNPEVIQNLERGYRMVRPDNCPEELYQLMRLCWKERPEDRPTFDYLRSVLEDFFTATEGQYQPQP

[9] = biological target: Tyrosine-protein kinase Lck (Homo sapiens) (UniProt P06239); details: at 1 µM
[10] = biological target: Leukocyte tyrosine kinase receptor (Homo sapiens) (UniProt P29376); details: at 0.1 µM
Chain of Leukocyte tyrosine kinase receptor (Homo sapiens) (P29376 whole entry): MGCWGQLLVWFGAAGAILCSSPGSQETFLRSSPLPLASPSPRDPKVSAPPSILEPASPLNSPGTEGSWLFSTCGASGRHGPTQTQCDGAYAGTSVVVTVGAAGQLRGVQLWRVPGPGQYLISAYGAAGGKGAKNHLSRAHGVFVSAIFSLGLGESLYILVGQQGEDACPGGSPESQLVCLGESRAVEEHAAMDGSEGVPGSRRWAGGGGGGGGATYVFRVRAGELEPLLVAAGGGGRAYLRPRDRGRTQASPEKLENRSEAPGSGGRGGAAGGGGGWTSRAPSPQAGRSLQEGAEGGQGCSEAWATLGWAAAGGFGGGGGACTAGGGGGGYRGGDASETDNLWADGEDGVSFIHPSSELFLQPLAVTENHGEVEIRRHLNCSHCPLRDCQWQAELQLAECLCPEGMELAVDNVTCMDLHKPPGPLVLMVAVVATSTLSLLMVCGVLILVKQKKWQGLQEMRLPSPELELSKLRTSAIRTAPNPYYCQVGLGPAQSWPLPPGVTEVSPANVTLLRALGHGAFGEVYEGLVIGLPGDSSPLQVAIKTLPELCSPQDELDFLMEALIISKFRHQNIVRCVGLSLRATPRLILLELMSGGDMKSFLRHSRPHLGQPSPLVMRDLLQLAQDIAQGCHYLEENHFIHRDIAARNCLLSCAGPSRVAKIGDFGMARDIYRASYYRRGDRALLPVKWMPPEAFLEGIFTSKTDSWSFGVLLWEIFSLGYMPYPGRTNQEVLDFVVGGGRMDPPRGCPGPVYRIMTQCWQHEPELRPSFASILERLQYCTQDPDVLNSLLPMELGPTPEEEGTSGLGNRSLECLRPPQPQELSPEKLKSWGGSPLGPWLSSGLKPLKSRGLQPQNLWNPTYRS

Chain of Mast/stem cell growth factor receptor Kit (Homo sapiens), P10721 [D816V] (P10721 whole entry D816V): as the sequence (P10721 whole entry T670I) above, with I670T, D816V counted along it
Chain of Mast/stem cell growth factor receptor Kit (Homo sapiens) (P10721 whole entry): as the sequence (P10721 whole entry T670I) above, with I670T counted along it

SMILES	inhibition [1] [%]	inhibition [2] [%]	inhibition [3] [%]	inhibition [4] [%]	inhibition [5] [%]	inhibition [6] [%]	inhibition [7] [%]	inhibition [8] [%]	inhibition [9] [%]	inhibition [10] [%]
COc1ccc2ncn(-c3cc(O[C@H](C)c4ccccc4Cl)c(C(N)=O)s3)c2c1	23.1	2.74	7.75	2.4	7.3	-1.68	0.26	-2.03	-1.76	2.73
NCc1ccc(-n2c(-c3nonc3N)nc3cnccc32)cc1	10.8	4.7	2.04	4.14	5.42	-2.06	2.07	3.81	4.5	5.22
C#Cc1cccc(Nc2ncnc3ccc(OCCCCNCCS(C)(=O)=O)cc23)c1	7.12	5.01	8.8	1.97	9.5	-0.82	4.36	0.24	13.5	5.05
CN(C)c1ccc2c(c1)/C(=C/Nc1ccc(S(N)(=O)=O)cc1)C(=O)N2	28.4	1.55	3.22	3.39	10	-1.48	-1.72	2.35	12.7	0.81
O=C1Nc2ccc(I)cc2C1=Cc1cc(Br)c(O)c(Br)c1	18.4	2.74	2.13	-0.52	4.39	-4.29	-1.08	3.11	3.54	4.82
Fc1ccc(-c2nc3n(c2-c2ccncc2)CCS3)cc1	2.15	4.1	1.39	2.38	2.22	0.09	-0.72	-2.03	1.29	1.98
c1ccc(Oc2ccc(Nc3ncc(-c4ccccc4)o3)cc2)cc1	19.9	-0.64	-0.49	2.73	5.55	-0.1	5.53	2.67	2.2	1.67
COc1cc2ncn(-c3cc(OCc4cccs4)c(C(N)=O)s3)c2cc1OC	11.7	-0.06	3.94	1.45	7.04	1.25	4.05	-0.61	13.8	1.76
N#Cc1ccc(Oc2nccc(-c3c(-c4ccc(F)cc4)ncn3C3CCNCC3)n2)cc1	6.19	2.91	2.36	3.26	4.72	-0.39	-1.19	3.86	6.11	4.74
Cc1ccc(C(=O)NC2CCC2)cc1-c1ccc(C(=O)NCC2CC2)cc1	2.43	1.7	1.73	2.13	-0.64	-2.14	2.11	1.6	2.51	2.34
COc1cc(Nc2ncc3c(C)nc(-c4cccc(Oc5ccccc5)c4)n3n2)cc(OC)c1OC	18.8	2.25	0.81	0.81	-0.67	-2.03	1.13	1.24	5.01	3.21
COc1cc(C)c(N(C)C(=O)CN(C)C)cc1Nc1nc(Nc2cccc(F)c2C(N)=O)c2cc[nH]c2n1	-0.73	-0.92	0.99	-0.51	-1.63	-1.08	-3.38	-3.07	-1.56	11.7
Fc1ccc(-c2c(-c3ccncc3)nc3n2CCS3)cc1	9.55	0.48	4.72	2.05	3.53	-2.29	-3.6	-3.58	-1.31	3.49
CCN(CC)Cc1ccc(Nc2nccc(-c3cnn4ncccc34)n2)cc1	93.1	1.8	4.13	19.4	80.9	8.63	61.5	1.35	15.3	4.48
Fc1ccc(-c2ncn(C3CCNCC3)c2-c2ccnc(Oc3ccc(Oc4ccccc4)cc3)n2)cc1	6.51	2.38	2.59	1.59	1.82	-2.65	-3.42	4.01	4.76	3.78
CCS(=O)(=O)c1ccc(OC)c(Nc2ncc(-c3ccccc3Cl)o2)c1	85.2	0.9	0.58	0.14	24.3	3.4	8.88	4.24	10.2	1.67
C[C@@H](Oc1cc(-n2cnc3ccc(OC4CCN(C)CC4)cc32)sc1C(N)=O)c1ccccc1Cl	5.22	1.72	6.14	1.3	6.17	-4.05	-2.87	-0.67	4.21	4.01

SMILES	inhibition [1] [%]	inhibition [2] [%]	inhibition [3] [%]	inhibition [4] [%]	inhibition [5] [%]	inhibition [6] [%]	inhibition [7] [%]	inhibition [8] [%]	inhibition [9] [%]	inhibition [10] [%]
CN(c1ccc(NC(=O)Nc2c(Cl)cccc2Cl)cc1)c1ccnc(Nc2cccc(CS(C)(=O)=O)c2)n1	95.9	-0.59	2.33	12.3	35.9	71.3	81.5	45.5	61.2	0.54
Nc1nccc(-c2c(-c3ccc(F)cc3)ncn2C2CCC(O)CC2)n1 (stereo not given)	17.1	-2.57	1.44	-0.22	-0.69	1.44	5.14	3.6	29.2	-1.37
COC(=O)Nc1nc2ccc(Sc3ccc(NC(=O)Nc4cc(C(F)(F)F)ccc4F)cc3)cc2[nH]1	43.9	-2.14	5.31	-0.05	30	2.79	27.3	5.45	34.7	-0.1
FC(F)(F)c1cccc(Nc2nccc(-c3cnn4nc(-c5ccccc5)ccc34)n2)c1	37.3	1.06	0.54	1.8	5.77	-2.09	1.67	1.68	2.24	0.59
O=C(Nc1n[nH]c2cc(-c3ccccc3)ccc12)C1CC1	7.38	3.94	8.12	4.34	4.01	1.4	3.87	2.21	6.66	3.88
Cc1ccc(NC(=O)c2ccoc2)cc1-c1ccc(C(=O)NCC2CC2)cc1	0.22	3.87	3.1	1.06	1.82	0.04	-1.21	2.02	3.87	2.79
NC(=O)c1cc(-c2ccncc2)cc(-c2ccccc2)c1N	75.5	6.4	6.94	3.99	4.83	2.91	25.1	7.95	41.6	5.44
CCC(=O)Nc1ccc(C)c(-c2ccc(C(=O)NCC3CC3)cc2)c1	4.74	-1.54	5.31	2.5	3.87	-0.17	-1.72	2.57	5.27	4.98
O=C(NCC1CC1)c1ccc(-c2cccc(C(=O)NC3CC3)c2)cc1	3.45	2.24	-0.44	3.77	-2.45	3.49	5.84	1.74	4.51	1.6
O=C1Nc2ccccc2/C1=C/Nc1ccc(-n2cncn2)cc1	75.9	4.37	8.01	8.82	47.4	-2.32	10.2	3.98	9.02	3.3
CCc1cccc(CC)c1/C=C/c1cncc(C(=O)NC)c1	0.22	2.9	0.24	1.07	2.14	-2.51	4.63	3.18	4.94	1.51
O=C(Nc1n[nH]c2nc(-c3ccc(O)cc3)c(Br)cc12)C1CC1	63.1	9.03	10.1	3.13	4.94	2.07	10.8	6.75	22.2	62.8
Fc1ccc(-c2ncn(C3CCNCC3)c2-c2ccnc(Oc3ccc4c(c3)OCO4)n2)cc1	9.68	4.71	5.2	3.24	3.64	-1.09	-0.53	3.98	8.64	3.89
C[C@@H](Oc1cc(-n2cnc3ccc(OCC4CCN(C)CC4)cc32)sc1C(N)=O)c1ccccc1Cl	8.33	5.13	8.23	0.47	5.37	-4.48	0.38	7.42	29.8	4.38
NC(=O)c1cc(-c2ccc(F)cc2)cc(-c2ccncc2)c1N	46.7	2.24	4.8	4.07	8.15	-2.86	1.74	2.03	7.42	3.88
O=C(Nc1ccc(Oc2ccc3[nH]c(NC(=O)c4ccccc4)nc3c2)cc1)Nc1cc(C(F)(F)F)ccc1F	85.1	1.52	4.26	5.51	52.1	10.4	67	2.25	14.4	1.84
COc1cc(N2CCN(C(C)C)CC2)ccc1Nc1nc(Nc2ccc(F)cc2C(=O)NC[C@@H](O)CO)c2cc[nH]c2n1	6.9	4.14	7.71	3.52	4.77	-2.07	-1.61	-1.06	-2.81	55.2
